IL-1B inflam inh – qHTS for Inhibitors of Inflammasome Signaling: IL-1-beta AlphaLISA Primary Screen. THP-1 LPS/ATP IL-1B secretion, AlphaLISA, 16 h; stronger effect = lower value. AID 743279, 2014. activity change, % at 57.5 µM. actives 4.7% (n = 360,000); in the data active = activity change below about -50%; inconclusive = mostly about -30% to -49%
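Secreted IL-1B measured by AlphaLISA bead assay after 16 h compound exposure of THP-1 cells; compounds (final up to 57.5 uM) added 1 h before LPS (250 ng/mL) and ATP (1.25 mM) stimulation; lower signal means less secretion.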
DT40 TDP1 CPT – qHTS for Inhibitors of human tyrosyl-DNA phosphodiesterase 1 (TDP1): qHTS in cells in presence of CPT; AID 686979, 2013; chicken DT40 Tdp1-/-;hTDP1 cells + 20 nM CPT, ATP luminescence, 48 h; Potency, µM (doses to about 46.2 µM), without a hit: top-dose activity change, negative = growth inhibition, hits mostly inhibitors; actives 12% (n = 420,000); also: potency is read from the fitted curve at half-maximal effect; nearly all actives have a fitted effect of over 55% in size
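Chicken DT40 Tdp1-/- cells stably complemented with human TDP1 were seeded at 400 cells/well in medium containing 20 nM camptothecin, exposed to pin-transferred compounds, and grown at 37 °C for at least 48 hr. Viability was read as ATP luminescence.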
HT1080 IDH1KD tx – qHTS for induction of synthetic lethality in tumor cells producing 2HG: qHTS for the HT-1080-IDH1KD cell line; HT-1080 IDH1 knockdown viability, ATP luminescence, 48 h; Potency, µM (doses to about 46.1 µM), for the others: at the top dose activity, negative = toxicity, usual class: cytotoxic; actives 2% (n = 360,000); AID 686971, 2013;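 also: potency is read from the fitted curve at half-maximal effect; 0% = DMSO wells and -100% = cell-free medium wells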
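After a 2 h attachment period, IDH1KD HT-1080 cells took pin-transferred compound for 48 h at 37 °C; ATP-based luminescence after 10 min room-temperature reagent incubation reported viability.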
HT1080-NT tox – qHTS for induction of synthetic lethality in tumor cells producing 2HG: qHTS for the HT-1080-NT fibrosarcoma cell line. AID 686970, 2013. HT-1080-NT fibrosarcoma viability, CellTiter-Glo ATP luminescence, 48 h. Potency, µM (titrated, usually from 46.1 µM), for the others: at the highest dose activity, negative = less viability, usual class: cytotoxic. actives 1.6% (n = 360,000);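 also: NT is the 2HG producing partner of a matched IDH1 knockdown line; potency is read from the fitted curve at half-maximal effect; 0% = DMSO-treated cells and -100% = media-only wells without cells; nearly all actives have a fitted effect of over 55% in size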
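750 cells/well, RPMI + 5% FBS; 2 h settle, compound pin-transfer, 48 h at 37 degrees C. CellTiter-Glo 10 min RT, luminescence. Normalized to DMSO and media-only wells.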
TDP1 cell noCPT – qHTS for Inhibitors of human tyrosyl-DNA phosphodiesterase 1 (TDP1): qHTS in cells in absence of CPT; DT40 Tdp1-/- hTDP1 cells, no CPT, ATP luminescence, 48 h; Potency, µM (highest dose often 46.2 µM), for the others: top-dose activity change, negative = growth inhibition, actives largely listed as inhibitors; actives 15% (n = 420,000); AID 686978, 2013; also: potency is read from the fitted curve at half-maximal effect; nearly all actives have a fitted effect of over 55% in size
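Stably hTDP1-transfected Tdp1-null chicken DT40 cells were treated with library compounds minus camptothecin and grown for at least 48 hr at 37 °C, after which cellular ATP was quantified by luminescence.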
ALOX12 inh – Primary qHTS assay for inhibitors of human arachidonate 12S-lipoxygenase (ALOX12): Round 2; Potency, µM (top dose mostly 108 µM), for inactives: at the top dose activity change, negative = inhibition, hits mostly inhibitors; AID 1671190, 2021; purified 12hLO, xylenol orange hydroperoxide absorbance; actives 1.1% (n = 580,000); Polyunsaturated fatty acid lipoxygenase ALOX12 (Homo sapiens), P18054; also: potency is read from the fitted curve at half-maximal effect
Target sequence (P18054 whole entry, looked up): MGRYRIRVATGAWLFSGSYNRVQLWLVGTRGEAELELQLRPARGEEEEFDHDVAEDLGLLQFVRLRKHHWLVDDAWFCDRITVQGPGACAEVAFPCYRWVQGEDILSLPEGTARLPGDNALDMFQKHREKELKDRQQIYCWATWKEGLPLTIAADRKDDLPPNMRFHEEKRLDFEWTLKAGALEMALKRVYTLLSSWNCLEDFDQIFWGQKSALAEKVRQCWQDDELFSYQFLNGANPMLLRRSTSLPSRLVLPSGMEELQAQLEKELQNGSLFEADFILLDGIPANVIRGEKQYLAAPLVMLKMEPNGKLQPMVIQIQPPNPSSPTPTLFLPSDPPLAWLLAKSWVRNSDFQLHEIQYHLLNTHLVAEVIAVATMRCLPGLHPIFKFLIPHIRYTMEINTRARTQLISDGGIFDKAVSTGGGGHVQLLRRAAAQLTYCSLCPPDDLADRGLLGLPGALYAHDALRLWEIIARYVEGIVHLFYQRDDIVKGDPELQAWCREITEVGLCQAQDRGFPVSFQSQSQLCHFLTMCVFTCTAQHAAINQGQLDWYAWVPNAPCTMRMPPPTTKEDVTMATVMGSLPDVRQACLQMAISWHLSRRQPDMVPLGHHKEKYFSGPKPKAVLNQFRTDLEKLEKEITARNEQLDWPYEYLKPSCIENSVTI
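Hydroperoxide product was detected by ferrous iron/xylenol orange as the 573 to 405 nm absorbance ratio. Arachidonic acid at 40 uM (final) was turned over for 30 min at room temperature by 150 nM human 12hLO, pH 7.0 Hepes buffer, after 15 min compound preincubation.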
* = called active by the depositor; ? = inconclusive; / = no result given; [ ] = another dose, or the depositor's remark. This excerpt belongs to a sample that is enriched for hits. Unless noted, calls follow the shape of the dose curve; as a rule, active = well fitted curve in the direction sought with a large enough effect; inconclusive = small, poorly fitted or top-dose-only effect, or another doubt; inactive = no such curve, though single readings can be large; an effect the other way counts as inactive or inconclusive. Unless noted, % is scaled to controls: 0 for no effect and ±100 for the full control effect.

SMILES	IL-1B inflam inh	DT40 TDP1 CPT	HT1080 IDH1KD tx	HT1080-NT tox	TDP1 cell noCPT	ALOX12 inh
O=C1CCCN1CCCNCC1CCCCC1	/	/	/	/	/	47%
CCCC1CCC(c2ccc(C(N)=O)cc2)CC1 (stereo unspecified)	46	12%	-3%	1%	-2%	4%
CCN1CCCN(S(=O)(=O)c2cc(OC)ccc2OC)CC12CCOCC2	/	/	/	/	/	24%
COC(=O)C(c1ccccc1)(c1cn(C)c2ccccc12)C(Nc1ccccc1)c1cccc(Br)c1 (stereo unspecified)	/	/	/	/	/	3%
Cc1cccc2c(=O)c(-c3ccc4c(c3)OCO4)c(NC(=O)c3ccc(F)cc3)oc12	/	/	/	/	/	-5%
CCOc1ccc(S(=O)(=O)N2CCN(C(=O)c3ccc(C)c(S(=O)(=O)N4CCOCC4)c3)CC2)cc1	-4	26µM*	-10%	-9%	18µM*	249%
Cc1cc(C(=O)N2CCCC(C(=O)c3ccc4ccccc4c3)C2)nn1C (stereo unspecified)	-9	?	-25%	-3%	21µM*	-17%
O=C(c1ccco1)N1N=C(c2ccc3nccnc3c2)CC1c1ccccc1 (stereo unspecified)	-27	?	-1%	-2%	18µM*	6%
CC(C)CC1C(=O)N(Cc2cn(CCC3OCCO3)nn2)CCS(=O)(=O)N1Cc1ccc(-c2ccncc2)cc1 (stereo unspecified)	-10	?	19%	2%	23µM*	-6%
CCOc1ccc(Nc2nc(-c3cc(C)ccc3C)cs2)cc1	/	/	/	/	/	3%
Cc1c(Cl)cccc1-n1c(SCC(=O)NCc2ccccc2)nc2n[nH]c(C)c2c1=N	/	15µM*	/	/	12µM*	-12%
CCOC(=O)c1sc2ncnc(NCc3ccco3)c2c1C	10	18µM*	-4%	-3%	?	0%
Cc1ccc(NC(=O)CN(c2ccc(Cl)cc2)S(=O)(=O)c2cc([N+](=O)[O-])ccc2Cl)cc1	-99*	?	-20%	-18%	23µM*	?
O=C(NC1CCCCC1)C(c1ccnc2ccccc12)n1c(=O)c(-c2cc3ccccc3[nH]2)nc2ccccc21 (stereo unspecified)	-12	?	-25%	?	15µM*	?
O=C(c1cccc2[nH]ccc12)N1CCCN(c2cc(-c3ccc(Cl)cc3)[nH]n2)CC1	/	/	/	/	/	1%
CC(C)CCCC1CN(C(=O)c2c(O)cccc2O)CCO1 (stereo unspecified)	/	/	/	/	/	31%
COc1cccc(OC)c1NC(=O)Cc1nn(C)c(=O)c2ccccc12	27	?	0%	1%	?	1%
COCCn1cnnc1SC(C)C(=O)c1cccc(Cl)c1 (stereo unspecified)	/	/	/	/	/	-16%
CS/C(=N\S(=O)(=O)c1ccc(Cl)cc1)c1ccccc1	10	-12%	0%	5%	-23%	-10%
CN(C(=O)CSc1cn(CC(=O)N2CCCCC2)c2ccccc12)c1ccccc1	/	?	/	/	?	0%
Cc1ccccc1-c1nc(-c2ccc(NC(=O)c3cccs3)cc2)no1	?	23µM*	?	-11%	?	20%
Cc1cnc(CNC(=O)CC2C(=O)NCCN2CCCc2ccccc2)cn1 (stereo unspecified)	/	/	/	/	/	31%
